# Screen size: about 310,000 compounds; about 3,900 (1.3%) were called active.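 Rule for the calls: active = calcium-response B-score plate-corrected more than 3 library SD below zero, starting fluorescence within 5 deviations, no agonist response on first addition; inactive = the rest.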 For the sample, actives were picked, then their nearest neighbours and some compounds at random.
# Target: Mas-related G-protein coupled receptor member X1 (Homo sapiens) (UniProt Q96LB2)
# Assay: blockade of BAM8-22-evoked MrgX1 calcium response – HEK293 cells, Fluo-4 calcium flux, primary screen (AID 588676);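 for B-score: peak minus trough fluorescence over baseline after final BAM8-22 challenge near maximal dose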
# Settings: Fluo-4, BAM8-22 antagonism, at 10 µM; active compounds read low
# Chain of Mas-related G-protein coupled receptor member X1 (Homo sapiens) (Q96LB2 whole entry, looked up): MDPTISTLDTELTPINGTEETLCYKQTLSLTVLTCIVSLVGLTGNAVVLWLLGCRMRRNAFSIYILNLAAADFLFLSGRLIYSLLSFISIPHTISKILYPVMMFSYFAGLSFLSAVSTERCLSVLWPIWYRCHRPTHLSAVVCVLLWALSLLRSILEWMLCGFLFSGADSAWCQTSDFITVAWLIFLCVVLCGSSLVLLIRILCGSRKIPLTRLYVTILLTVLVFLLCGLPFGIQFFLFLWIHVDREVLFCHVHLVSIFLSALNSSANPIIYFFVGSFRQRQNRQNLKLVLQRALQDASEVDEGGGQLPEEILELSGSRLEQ
row,SMILES,B-score
1,Cc1cc(Br)ccc1NC(=O)c1sc2ncn(CC(=O)N3CCN(c4ccccn4)CC3)c(=O)c2c1C,inactive
2,COc1ccc(-c2cc(C(F)(F)F)nc(SCCC(=O)NCc3ccco3)n2)cc1,inactive
3,COc1cccc(N(Cc2nnc3n2CCCCC3)C(=O)Nc2ccccc2F)c1,inactive
4,CCCc1nnc(NC(=O)c2cc(OC)cc(OC)c2)s1,inactive
5,Cc1cccc(NC(=O)Cn2c(=O)n(Cc3ccccc3)c(=O)c3c(C)c(C)sc32)c1,inactive
6,O=C1CSC2=NCN(c3ccccc3)CN12,inactive
7,CC(=O)c1cnn(-c2cc(Oc3ccc(F)cc3)ncn2)c1C,inactive
8,O=C1c2cccc3cccc(c23)C(=O)N1c1cccc(O)c1,inactive
9,O=C(Nc1ccc(Cl)cc1)Nc1ccc(Oc2cccnc2)nc1,-7.03 (active)
10,O=C(NCCCc1ccccc1)C(=O)c1c[nH]c2ccccc12,inactive
11,CCOC(=O)c1ccc(COC(=O)CCc2nc(-c3ccccc3)c(-c3ccccc3)o2)cc1,inactive
12,COC1=C(N2CCOCC2)C(=O)c2ccccc2C1=O,inactive
13,FC(F)(F)c1cc(-c2ccco2)nc(NCc2ccc(Cl)cc2)n1,inactive
14,Nc1nc(NCc2ccccc2)n(-c2ccccc2)n1,inactive
15,Cc1ccccc1OCCC(=O)OCC(=O)NC(C)c1ccccc1 (configuration not stated),inactive
16,Fc1ccccc1COc1ccccc1CNCc1ccncc1,inactive
17,CCCOC(=O)c1c(NC(=O)c2cnn3c2NC(c2ccccc2)CC3C(F)(F)F)sc2c1CCCC2 (configuration not stated),inactive
18,Cc1ccc(N2C(=O)CC(NCc3ccc4c(c3)OCO4)C2=O)cc1Cl (configuration not stated),inactive
19,COc1cc(C(C)=O)ccc1OC(=O)CN1C(=O)c2ccccc2C1=O,inactive
20,CCn1cc(C(=O)NCCCN2CCCCCC2)c(=O)c2cc(S(=O)(=O)N3CCc4ccccc4C3)ccc21,inactive
21,CCCc1cc(=O)oc2c(C)c(OCC(=O)N3CCC(C(=O)O)CC3)ccc12,inactive
22,CCOC(=O)C1=C(O)/C(=C/c2ccc(OCC(=O)Nc3ccc(C)cc3)cc2)N=C1C,inactive
23,Fc1cccc(Cc2noc(CN3CCN(c4cnccn4)CC3)n2)c1,inactive

row,SMILES,B-score
1,O=C(NCCCN1CCCC1=O)c1ccc(S(=O)(=O)Nc2ccccc2)cc1,inactive
2,O=C(Cc1ccccc1)Nc1cccc(NC(=O)c2ccccc2)c1,inactive
3,CC(Oc1ccc(F)cc1)C(=O)Nc1ccccc1C(=O)NC1CC1 (configuration not stated),-5.83 (active)
4,CCCOc1ccc(NC(=O)CC2C(=O)N(C)C(=S)N2Cc2ccc3c(c2)OCO3)cc1 (configuration not stated),inactive
5,COc1ccc(C2CC(c3ccc(Cl)cc3Cl)Nc3nc(N)nn32)cc1OC (configuration not stated),inactive
6,COc1ccc([N+](=O)[O-])cc1NC(=O)COC(=O)/C=C/c1ccco1,-24.1 (active)
7,O=C(c1ccc(Cl)cc1)N1N=C(c2ccccn2)CC1(O)C(F)(F)F (configuration not stated),inactive
8,O=C(NN1C(=O)C2C3C=CC(C3)C2C1=O)c1ccco1 (configuration not stated),-9.57 (active)
9,O=C(NC1CCN(Cc2ccccc2)CC1)c1cc(Br)c(Br)[nH]1,inactive
10,CCN(CC(=O)Nc1cc(Cl)ccc1C)C(=O)Cn1c(=O)cnc2ccccc21,inactive
11,Cc1cc(C)c(C#N)c(Nc2cccc(Br)c2)n1,inactive
12,COC(=O)C1=C(O)/C(=C/c2ccc(OCC(=O)Nc3ccccc3)cc2)N=C1C,inactive
13,Clc1ccc(-c2nnc(-c3ccccc3)nc2N2CCSCC2)cc1,inactive
14,COc1cc(CCC(=O)OCC(=O)Nc2cccc(S(N)(=O)=O)c2)cc(OC)c1OC,inactive
15,COc1cc(-c2c(-c3ccc4c(c3)OCO4)noc2C)ccc1F,inactive
16,COc1ccc(C(C)NC(=S)NC2CCCCC2)cc1OC (configuration not stated),inactive
17,COc1ccc([N+](=O)[O-])cc1-c1nc2ccccc2nc1-c1ccccc1,inactive
18,FC(F)(F)c1cccc(-c2cc3ccccc3nc2N2CCCC2)c1,inactive
19,COc1ccc2c(c1)[C@H]1[C@H](CO2)[C@H](c2ccccc2)[C@]2(C)C(=O)Nc3cc(F)c(F)cc3C(=O)N12,inactive
20,CCOC(=O)c1nn(-c2cccc(C)c2)cc1C(=O)c1ccccc1,inactive
21,S=C(NCc1ccc(Cl)cc1)NC12CC3CC(CC(C3)C1)C2,-5.44 (active)
22,O=C(c1ccc(Oc2ccc(Cl)cc2)c([N+](=O)[O-])c1)N1CCCC1,inactive
23,CSc1ccc(NC(=O)/C=C/C(=O)O)cc1,inactive

row,SMILES,B-score
1,CCC(C)(C)NC(=O)CN(C(=O)CCC(=O)Nc1nccs1)c1ccc2c(c1)OCO2,inactive
2,CCc1nnc(NC(=O)c2cccc(S(=O)(=O)N(C)c3ccc(OC)cc3)c2)s1,inactive
3,CCCOc1ccc(N2C(=O)CC(N(CCc3ccc(S(N)(=O)=O)cc3)C(C)=O)C2=O)cc1 (configuration not stated),inactive
4,O=C(CSc1c2c(nc3ccc(Cl)cc13)CCCC2)NCc1ccco1,-6.85 (active)
5,CC(C)NC(=S)Nc1cccc2cnccc12,-4.98 (active)
6,COc1ccccc1C(=O)NNC(=O)CCN1C(=O)/C(=C\c2ccccc2)SC1=S,inactive
7,COc1ccc(/C(O)=C2/C(=O)C(=O)N(CC3CCCO3)C2c2ccc(OC)c(OC)c2)cc1 (configuration not stated),inactive
8,Cn1cccc1Cc1nnc(SCC(=O)NCc2ccc3c(c2)OCO3)n1CCc1ccccc1,inactive
9,CCOc1cc(S(=O)(=O)NCc2ccc3c(c2)OCO3)ccc1F,inactive
10,O=C(NCCc1ccc(Cl)cc1)C1CC(=O)N(C2CCCCC2)C1 (configuration not stated),inactive
11,Cc1cc(OC(C)C(=O)Nc2ccc(S(=O)(=O)Nc3onc(C)c3C)cc2)cc(C)c1Cl (configuration not stated),inactive
12,COc1ccc(N2CCN(C(=O)c3cn(C)c4ccc(S(=O)(=O)N5CCOCC5)cc4c3=O)CC2)cc1,inactive
13,COCC1CCN(C(=O)CCc2nnc(C3(c4ccc(Cl)cc4)CCC3)o2)C1 (configuration not stated),inactive
14,COC(=O)[C@@H]1CC[C@H](C)[C@@H](c2ccc(C)cc2)N1C(=O)c1ccc(/C=N/O[C@H](C)c2cn([C@@H]3COC[C@H]3O)nn2)cc1,inactive
15,OCC1(Cc2ccccc2C(F)(F)F)CCN(Cc2ccncc2)CC1,inactive
16,O=C(O)CSC(NC(=O)c1cccnc1)(C(F)(F)F)C(F)(F)F,-5.59 (active)
17,ON=C1/C(=N\O)CC2(C/C1=N/O)OCCO2,inactive
18,CCSc1nsc(NC(=O)Nc2cccc(C(C)=O)c2)n1,-6.91 (active)
19,CCOc1cc2c(Cl)ncnc2c(OCC)c1OCC,inactive
20,CCCCCCCCC(=O)NCCOc1ccccc1,inactive
21,CCOc1ccc(NC(=O)CCNC(=O)c2ccc(Br)cc2)cc1,-4.98 (active)
